{"source": "PubChem BioAssay AID1508622", "about": "(National Center for Advancing Translational Sciences (NCATS), 2021)", "experiment": "Confirmatory qHTS for Identification of Small Molecule Activators of Huntingtin-Antisense Promoter Activity", "in_short": "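Activity normalized between vehicle control (0%) and zero RLU (-100%) from firefly luminescence (Dual-Glo). Compounds, up to 57.5 uM final, incubated 24 h at 37C on HEK293 reporter cells plated 24 h earlier.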", "note": "Activity calls are given as the source filed them. Entries that show only a call come without a potency. Calls come from the whole dose curve; as a rule, active = well fitted activation curve with a large enough effect; inconclusive = small, poorly fitted or top-dose-only effect; inactive = no such curve, though single readings can be large or run the other way."}
{"smiles": "COc1cc(NC(=O)CSc2nc3nc(C)c(Cc4ccc(C)cc4)c(C)n3n2)cc(OC)c1", "values": [{"measurement": "Potency", "result": "inactive"}]}
{"smiles": "Cc1ccc(S(=O)(=O)N(CC(=O)NCCc2ccc(Cl)cc2)c2ccccc2C)cc1", "values": [{"measurement": "Potency", "result": "inactive"}]}
{"smiles": "COc1ccc(CCNc2ncnc3onc(C)c23)c(OC)c1", "values": [{"measurement": "Potency", "result": "inactive"}]}
{"smiles": "O=C(C=Cc1ccc(O)cc1)c1ccc(O)cc1O", "values": [{"measurement": "Potency", "result": "inactive"}]}
{"smiles": "COc1ccc(-c2nc3sc(CCNS(=O)(=O)c4ccccc4)c(C)n3n2)cc1", "values": [{"measurement": "Potency", "result": "inactive"}]}
{"smiles": "COc1cc(OC)c(OC)cc1/C=C/c1nc2cc3ccccc3cc2c(=O)n1-c1ccc(F)c(Cl)c1", "values": [{"measurement": "Potency", "result": "inactive"}]}
{"smiles": "O=C(Nc1ccc(F)cc1)C1CCN(S(=O)(=O)c2ccc3c(c2)CCCN3C(=O)C2CCC2)CC1", "values": [{"measurement": "Potency", "result": "inactive"}]}
{"smiles": "CCC1=C(c2ccc(C)cc2)S(=O)(=O)N=C1N1CCC(C(=O)NCCc2ccc(Cl)cc2)CC1", "values": [{"measurement": "Potency", "result": "inactive"}]}
{"smiles": "Cc1ccccc1C(=O)Nc1nc(-c2ccc(Br)cc2)ns1", "values": [{"measurement": "Potency", "result": "inactive"}]}
{"smiles": "CCOC(=O)c1cccc(NC(=O)CCn2c(-c3ccc(F)cc3)cc(C(=O)OCC)c2C)c1", "values": [{"measurement": "Potency", "result": "inactive"}]}
{"smiles": "CCCNc1nc(NCc2ccccc2OC)c2cnn(C)c2n1", "values": [{"measurement": "Potency", "result": "inactive"}]}
{"smiles": "COc1ccc(CCNC(=O)c2ccc3c(c2)CCN3S(=O)(=O)c2ccc(Cl)cc2)cc1", "values": [{"measurement": "Potency", "result": "inactive"}]}
{"smiles": "Cc1cccc(NC(=O)Cc2ccc(-n3c(C)nc4cccnc43)cc2)c1C", "values": [{"measurement": "Potency", "result": "inactive"}]}
{"smiles": "O=C(CCNS(=O)(=O)c1ccc2c(c1)CCN2C(=O)C1CC1)N1CCN(c2ccc(F)cc2)CC1", "values": [{"measurement": "Potency", "result": "inactive"}]}
{"smiles": "Cc1oc(-c2ccc(C(=O)NCCCOC(C)C)cc2)nc1CS(=O)(=O)c1ccccc1", "values": [{"measurement": "Potency", "result": "inactive"}]}
{"smiles": "Cc1ccc(NC(=O)C2CCCN2S(=O)(=O)c2cccc3nsnc23)cc1Cl", "note": "(stereo unspecified)", "values": [{"measurement": "Potency", "result": "inactive"}]}
